Records with an inconclusive call do not appear. Entries that show only a call come without a potency. Active and inactive are the calls of the source. Calls come from the whole dose curve; as a rule, active = well fitted inhibition curve with a large enough effect in the repeat runs; inconclusive = weak or mixed curves, or effect the other way; inactive = no such curve, though single readings can be large or run the other way.
Potency is the fitted concentration of half-maximal effect.

Nuclear receptor subfamily 1 group I member 3 (Homo sapiens), sequence (Q14994 whole entry, looked up): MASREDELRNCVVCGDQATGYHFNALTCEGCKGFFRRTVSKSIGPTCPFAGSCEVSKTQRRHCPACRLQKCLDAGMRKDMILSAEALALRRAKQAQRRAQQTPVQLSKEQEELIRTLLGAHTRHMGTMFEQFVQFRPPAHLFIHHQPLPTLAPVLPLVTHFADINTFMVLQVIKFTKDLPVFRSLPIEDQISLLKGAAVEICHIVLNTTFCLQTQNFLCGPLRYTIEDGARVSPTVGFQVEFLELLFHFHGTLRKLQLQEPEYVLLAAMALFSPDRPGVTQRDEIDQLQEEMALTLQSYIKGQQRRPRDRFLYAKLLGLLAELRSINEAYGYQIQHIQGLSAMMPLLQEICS

The assay addresses Nuclear receptor subfamily 1 group I member 3 (Homo sapiens) (UniProt Q14994). In words: qHTS assay to identify small molecule antagonists of the constitutive androstane receptor (CAR) signaling pathway (AID 1224838).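 Note: HepG2 cells stably expressing hCAR with CYP2B6 luciferase reporter stimulated by CITCO; nearly all actives have a fitted effect of over 40% in size.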 The note with it: HepG2-CYP2B6-hCAR luciferase, CITCO-stimulated, 24 h; series mostly up to 92.4 µM. An excerpt:
U.S. Tox21 Program National Center for Advancing Translational Sciences [NCATS] NIH Chemical Genomics Center [NCGC] U.S. Environmental Protection Agency [EPA] National Institutes of Environmental Health Sciences [NIEHS] National Toxicology Program [NTP] U.S. Food and Drug Administration [FDA] Tox21 Assay Overview: The constitutive androstane receptor (CAR) is a nuclear receptor which regulates multiple drug metabolizing enzymes (DMEs) and transporters. Activating CAR will generally increase the transcription and subsequent translation of CYP2B6 and CYP3A4. These two DMEs represent about 50% of the drug metabolizing potential in the body. When CAR is deactivated, the metabolizing potential in the body will decrease, subsequently increasing the toxicity in the body or lowering the therapeutic potential of a pro-drug. Recently, there have also been studies performed indicating CARs role in energy metabolism and cancer therapy. Therefore, inhibiting CARs activity could have a potential effect on diabetes and cancer. Identifying environmental toxins and compounds which modulate CAR, through the use of the Tox21 10K compound collection, will be an important step in determining the toxicity and potential therapeutic effects these factors will have on the human body.
Tox21 Assay Protocol Summary: A double-stable (hCAR and CYP2B6-2.2kb) transfected cell line, derived from human hepatoma (HepG2) cells, was utilized for the duration of the quantitative high-throughput screens. The HepG2-CYP2B6-hCAR cells suspended in DMEM culture medium supplemented with 10% FBS, 5 ug/mL blasticidin, 0.5 mg/mL geneticin, 100 U/mL penicillin and 100 ug/mL streptomycin were dispensed at 2500 cells/4 uL/well in 1536-well white solid bottom plates using a Multidrop Combi. After the assay plates were incubated at 37 C/5% CO2 for 4 hrs, 23 nL of compounds at 15 concentrations (from 5-48 columns) or positive control (from 1 to 4 columns) were transferred to the assay plates using a Pintool station. One uL of CITCO, was added using a Flying Reagent Dispenser to generate a final concentration of 50 nM CITCO inside each well. After a 24 hr incubation period at 37 C/5% CO2, four uL of ONE-Glo reagent was added into the assay plates using a Flying Reagent Dispenser. After a 30 min incubation period at room temperature, the luminescence intensity in the assay plates was measured using a ViewLux plate reader.
A general note: In qHTS, concentration-response curves come from the screen itself.
With `Cc1cc(O)c(C(C)(C)C)cc1Sc1cc(C(C)(C)C)c(O)cc1C`, the Potency is 21.6 µM (active). In the case of `N#CSc1ccc(N)c([N+](=O)[O-])c1` it was 48.9 µM (active); in that of `Cc1ccc(O)c2ncccc12`, 13.3 µM (active). For the compound `O=C(OCC1CO1)C1CCCCC1C(=O)OCC1CO1` (stereo not given), the Potency result is “inactive”.

As for `CC(C)=CCOc1ccc(/C=C/C(=O)c2ccc(OCC=C(C)C)cc2OCC(=O)O)cc1`, the Potency entry was “inactive”. The value for `Cc1cccc(N(C)C(=S)Oc2ccc3c(c2)C2CCC3C2)c1` (stereo not given) was “inactive”. In the case of `COc1cccc(N)c1` it was “inactive”; in that of `CCCC(c1cc(C(C)(C)C)c(O)cc1C)c1cc(C(C)(C)C)c(O)cc1C`, 24.6 µM (active); in that of `Fc1ccc([C@@H]2CCNC[C@H]2COc2ccc3c(c2)OCO3)cc1`, “inactive”. The value for `CC(=O)N1CCN(c2ccc(OC[C@H]3CO[C@](Cn4ccnc4)(c4ccc(Cl)cc4Cl)O3)cc2)CC1` was “inactive”; that for `C=CC(=O)OCCn1c(=O)n(CCOC(=O)C=C)c(=O)n(CCOC(=O)C=C)c1=O` was 24.3 µM (active); that for `Clc1ccc2nsnc2c1NC1=NCCN1` was “inactive”.

On to `O=c1[nH]cnc2nc[nH]c12`, for which the Potency result is “inactive”. The value for `CCC1OCC(COc2ccc(Oc3ccccc3)cc2)O1` (stereo not given) was “inactive”; that for `CCc1cc(Cc2cc(CC)c(N)c(CC)c2)cc(CC)c1N` was “inactive”; that for `CC(=O)S[C@@H]1CC2=CC(=O)CC[C@]2(C)[C@H]2CC[C@@]3(C)[C@@H](CC[C@@]34CCC(=O)O4)[C@H]12` was 54.5 µM (active).

On to `CCCC(=O)OC[C@@H](OC(=O)CCC)[C@@H](OC(=O)CCC)[C@H](Cn1c2nc(=O)[nH]c(=O)c-2nc2cc(C)c(C)cc21)OC(=O)CCC`, for which the Potency is 29.8 µM (active). Regarding `O=c1cccccc1O`, the Potency entry is “inactive”. With `CCCC1O[C@@H]2C[C@H]3[C@@H]4CCC5=CC(=O)C=C[C@]5(C)[C@H]4[C@@H](O)C[C@]3(C)[C@]2(C(=O)CO)O1` (stereo not given in full), the Potency entry was “inactive”.

Take `Clc1ccc(C(Cn2ccnc2)OCc2ccc(Sc3ccccc3)cc2)c(Cl)c1` (stereo not given): the Potency entry is “inactive”.

For the compound `CCC(C)(C)C1CCCCC1OC(C)=O` (stereo not given), the Potency result is “inactive”. On to `Cc1cccc(CN2CCN(C(c3ccccc3)c3ccc(Cl)cc3)CC2)c1` (stereo not given), for which the Potency entry was “inactive”. In the case of `CC(C)CCCCCCCCCCCCCCC(=O)O` it was “inactive”. In the case of `CC1=NC(C)OC1C` (stereo not given) it was “inactive”; in that of `C=CC(=O)OCC(CO)(COCC(COC(=O)C=C)(COC(=O)C=C)COC(=O)C=C)COC(=O)C=C`, 5.38 µM (active); in that of `CCCCCCCCn1sc(Cl)c(Cl)c1=O`, 27.3 µM (active). Turning to `CCCCCCCCCCCC[N+](C)(C)CCCCCCCCCCCC`, the Potency was 27.3 µM (active). The value for `O=C1c2c(O)ccc(Nc3ccc(CCO)cc3)c2C(=O)c2c([N+](=O)[O-])ccc(O)c21` was “inactive”; that for `CC(C)(C)C1CCC(CC2=C(O)c3ccccc3C(=O)C2=O)CC1` (stereo not given) was “inactive”. The value for `Oc1cccc(-c2c3nc(c(-c4cccc(O)c4)c4ccc([nH]4)c(-c4cccc(O)c4)c4nc(c(-c5cccc(O)c5)c5ccc2[nH]5)CC4)C=C3)c1` was “inactive”; that for `CCC(CN)=C(c1ccccc1)c1ccccc1` was “inactive”; that for `[Cl][Bi]([Cl])([c]1ccccc1)([c]1ccccc1)[c]1ccccc1` was 12.1 µM (active).

For `c1ccc(CSCc2ccccc2)cc1`, the Potency result is “inactive”. Take `CCOC(=O)/C=C(C)/C=C/C=C(C)/C=C/c1c(C)cc(OC)c(C)c1C`: the Potency entry was “inactive”. Take `CC[C@H](c1ccc(O)cc1)[C@@H](CC)c1ccc(O)cc1`: the Potency is 0.473 µM (active). In the case of `Fc1ccc(C(c2ccc(F)cc2)N2CCN(C/C=C/c3ccccc3)CC2)cc1` it was “inactive”. The value for `CCCCCCCC/C=C/CCCCCCCC1=NCCN1CCO` was 61.1 µM (active). The value for `CN(C)c1ccc(SC#N)cc1` was 27.3 µM (active); that for `CCCCCCCCOC(=O)c1ccc(O)cc1` was “inactive”; that for `CCCCCCCCCCCCCCCCCC[N+](C)(C)Cc1ccccc1` was 49 µM (active).

For the origin of these results see PubChem BioAssay (Tox21).
